Data: PubChem BioAssay AID1159580 (chemical genetic matrix, 2015)
“And” between values parts separate entries of the source, which are not always exact repeats. Equal values may be shown once. The campaign covered roughly 5,500 compounds. About 2,000 (36%) were called active. About 18% were inconclusive and are not listed. Cut-off read from the data, not from the text of the source: active = normalized growth mostly below about 0.91 (no sharp cut-off); inconclusive = no clear call, values can overlap the other calls; inactive = mostly above about 0.92. This is one part of the list.

Assay: chemical genetic growth profiling, strain panel (AID 1159580);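 note: tested at 20 µM; growth read once vehicle control cultures reached saturation at 30 °C; 1 = growth at the plate median or of vehicle wells; lower values mean less growth of the strain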
Conditions: growth OD

Measured: normalized growth

CSCCC(N)C(=O)NC(CC(C)C)C(=O)NC(Cc1ccccc1)C(=O)O (configuration not stated)
inactive: S. cerevisiae deletion strains, locus YAL013W, strain DEP1, hits give low values 1.01 | S. cerevisiae deletion strains, locus YBR021W, strain FUR4, hits give low values 1.02 | S. cerevisiae deletion strains, locus YBR229C, strain ROT2, hits give low values 1.01 | S. cerevisiae deletion strains, locus YCL029C, strain bik1, hits give low values 0.987 | S. cerevisiae deletion strains, locus YDL035C, strain GPR1, hits give low values 1.02 | S. cerevisiae deletion strains, locus YDL074C, strain BRE1, hits give low values 1.05 | S. cerevisiae deletion strains, locus YDL101C, strain DUN1, hits give low values 1.02 | S. cerevisiae deletion strains, locus YDL134C, strain PPH21, hits give low values 1.02 | S. cerevisiae deletion strains, locus YDL185W, strain tfp1, hits give low values 1 | S. cerevisiae deletion strains, locus YDL192W, strain arf1, hits give low values 1 | S. cerevisiae deletion strains, locus YDR101C, strain arx1, hits give low values 0.994 | S. cerevisiae deletion strains, locus YDR150W, strain NUM1, hits give low values 1.02 | S. cerevisiae deletion strains, locus YDR162C, strain NBP2, hits give low values 1.02 | S. cerevisiae deletion strains, locus YDR318W, strain mcm21, hits give low values 0.978 | S. cerevisiae deletion strains, locus YDR388W, hits give low values 0.995 | S. cerevisiae deletion strains, locus YDR502C, strain sam2, hits give low values 1.01 | S. cerevisiae deletion strains, locus YEL061C, strain CIN8, hits give low values 1.01 | S. cerevisiae deletion strains, locus YER110C, hits give low values 0.994 | S. cerevisiae deletion strains, locus YER155C, strain BEM2, hits give low values 1.01 | S. cerevisiae deletion strains, locus YER167W, strain BCK2, hits give low values 1.02 | S. cerevisiae deletion strains, locus YGL078C, strain dbp3, hits give low values 0.987 | S. cerevisiae deletion strains, locus YGL086W, strain mad1, hits give low values 0.999 | S. cerevisiae deletion strains, locus YGL248W, strain PDE1, hits give low values 1.02 | S. cerevisiae deletion strains, locus YGR078C, strain PAC10, hits give low values 1.03 | S. cerevisiae deletion strains, locus YGR135W, strain pre9, hits give low values 1 | S. cerevisiae deletion strains, locus YGR229C, strain SMI1, hits give low values 1.04 | S. cerevisiae deletion strains, locus YGR252W, strain gcn5, hits give low values 0.956 | S. cerevisiae deletion strains, locus YHR030C, strain SLT2, hits give low values 1 and 1.02 | S. cerevisiae deletion strains, locus YHR079C, strain IRE1 (second series), hits give low values 0.988 | S. cerevisiae deletion strains, locus YHR079C, strain IRE1, hits give low values 1.01 | S. cerevisiae deletion strains, locus YHR094C, strain hxt1, hits give low values 0.996 | S. cerevisiae deletion strains, locus YHR129C, strain ARP1, hits give low values 1.01 | S. cerevisiae deletion strains, locus YHR200W, strain rpn10, hits give low values 0.995 | S. cerevisiae deletion strains, locus YIL066C, strain RNR3, hits give low values 1.01 | S. cerevisiae deletion strains, locus YIL073C, strain SPO22, hits give low values 1 | S. cerevisiae deletion strains, locus YIL125W, strain kgd1, hits give low values 1 | S. cerevisiae deletion strains, locus YIR030C, strain dcg1, hits give low values 0.998 | S. cerevisiae deletion strains, locus YJL095W, strain BCK1, hits give low values 1.04 and 0.991 | S. cerevisiae deletion strains, locus YJL134W, strain LCB3, hits give low values 1.01 | S. cerevisiae deletion strains, locus YJL168C, strain set2, hits give low values 0.998 | S. cerevisiae deletion strains, locus YJL187C, strain SWE1 (second series), hits give low values 1.02 | S. cerevisiae deletion strains, locus YJR043C, strain POL32, hits give low values 1 | S. cerevisiae deletion strains, locus YJR066W, strain TOR1, hits give low values 0.934 | S. cerevisiae deletion strains, locus YJR075W, strain HOC1, hits give low values 1.02 | S. cerevisiae deletion strains, locus YKL009W, strain mrt4, hits give low values 0.993 | S. cerevisiae deletion strains, locus YKL068W, hits give low values 0.987 | S. cerevisiae deletion strains, locus YKL085W, strain MDH1 (second series), hits give low values 1 | S. cerevisiae deletion strains, locus YKL085W, strain MDH1, hits give low values 1 | S. cerevisiae deletion strains, locus YKL190W, strain CNB1, hits give low values 1.01 | S. cerevisiae deletion strains, locus YKR001C, strain vps1, hits give low values 0.995 | S. cerevisiae deletion strains, locus YLR039C, strain RIC1, hits give low values 1.07 | S. cerevisiae deletion strains, locus YLR058C, strain SHM2, hits give low values 1.01 | S. cerevisiae deletion strains, locus YLR102C, strain apc9, hits give low values 0.994 | S. cerevisiae deletion strains, locus YLR113W, strain HOG1, hits give low values 0.988 | S. cerevisiae deletion strains, locus YLR262C, strain YPT6, hits give low values 1.04 | S. cerevisiae deletion strains, locus YLR268W, strain sec22, hits give low values 1.01 | S. cerevisiae deletion strains, locus YLR330W, strain CHS5, hits give low values 1.01 | S. cerevisiae deletion strains, locus YLR342W, strain FKS1 (second series), hits give low values 1.01 | S. cerevisiae deletion strains, locus YLR371W, strain rom2, hits give low values 1 | S. cerevisiae deletion strains, locus YLR418C, strain cdc73, hits give low values 1 | S. cerevisiae deletion strains, locus YML016C, strain PPZ1, hits give low values 1.01 | S. cerevisiae deletion strains, locus YML032C, strain rad52, hits give low values 0.989 | S. cerevisiae deletion strains, locus YML124C, strain tub3, hits give low values 0.995 | S. cerevisiae deletion strains, locus YMR078C, strain ctf18, hits give low values 0.987 | S. cerevisiae deletion strains, locus YMR223W, strain ubp8, hits give low values 0.995 | S. cerevisiae deletion strains, locus YMR263W, strain SAP30, hits give low values 1.03 | S. cerevisiae deletion strains, locus YMR307W, strain GAS1, hits give low values 0.996 | S. cerevisiae deletion strains, locus YNL067W, strain RPL9B, hits give low values 1.03 | S. cerevisiae deletion strains, locus YNL128W, strain TEP1, hits give low values 1.03 | S. cerevisiae deletion strains, locus YNL153C, strain GIM3, hits give low values 1.02 | S. cerevisiae deletion strains, locus YNL183C, strain NPR1, hits give low values 0.928 | S. cerevisiae deletion strains, locus YNL233W, strain BNI4, hits give low values 1.02 | S. cerevisiae deletion strains, locus YNL250W, strain rad50, hits give low values 1 | S. cerevisiae deletion strains, locus YNL271C, strain bni1, hits give low values 0.994 | S. cerevisiae deletion strains, locus YNL298W, strain CLA4, hits give low values 1 | S. cerevisiae deletion strains, locus YNL307C, strain MCK1, hits give low values 0.98 | S. cerevisiae deletion strains, locus YNL322C, strain KRE1, hits give low values 1.01 | S. cerevisiae deletion strains, locus YNR052C, strain pop2, hits give low values 0.996 | S. cerevisiae deletion strains, locus YOL006C, strain TOP1, hits give low values 1.11 | S. cerevisiae deletion strains, locus YOL012C, strain htz1 0.734 | S. cerevisiae deletion strains, locus YOL147C, strain pex11, hits give low values 0.996 | S. cerevisiae deletion strains, locus YOR061W, strain CKA2, hits give low values 1.02 | S. cerevisiae deletion strains, locus YOR069W, strain VPS5, hits give low values 1.01 | S. cerevisiae deletion strains, locus YOR136W, strain idh2, hits give low values 0.989 | S. cerevisiae deletion strains, locus YOR144C, strain elg1, hits give low values 0.998 | S. cerevisiae deletion strains, locus YOR184W, strain ser1, hits give low values 0.989 | S. cerevisiae deletion strains, locus YOR231W, strain MKK1, hits give low values 1 | S. cerevisiae deletion strains, locus YOR316C, strain cot1, hits give low values 0.998 | S. cerevisiae deletion strains, locus YPL055C, strain LGE1, hits give low values 1.06 | S. cerevisiae deletion strains, locus YPL241C, strain CIN2, hits give low values 1.01 | S. cerevisiae deletion strains, locus YPL256C, strain CLN2, hits give low values 1.01 | S. cerevisiae deletion strains, locus YPR119W, strain clb2, hits give low values 0.985 | S. cerevisiae deletion strains, locus YPR141C, strain kar3, hits give low values 0.993 | S. cerevisiae deletion strains, locus YPR163C, strain tif3, hits give low values 0.989 | S. cerevisiae deletion strains, locus YPR167C, strain met16, hits give low values 0.993 | S. cerevisiae deletion strains, strain wtn01, hits give low values 1.01 | S. cerevisiae strains, strain wild type, hits give low values 1.01
